Data on eight compounds can be found in PubChem BioAssay (NCATS).

Each structure is given as a SMILES string. A number with no mark means an inactive call. Inconclusive results are not listed. Active and inactive are the calls of the source. Unless noted, the call rests on the fitted dose curve; in most records, active means well fitted curve in the direction sought with a large enough effect; inconclusive means small, poorly fitted or top-dose-only effect, or another doubt; inactive means no such curve, though single readings can be large; an effect the other way counts as inactive or inconclusive.

Assay [1] addresses T1, Tyrosine-protein phosphatase non-receptor type substrate 1 (Homo sapiens) + Leukocyte surface antigen CD47 (Homo sapiens) (UniProt P78324+Q08722). Nature of the assay: CD47-SIRPalpha protein protein interaction - Alpha assay qHTS validation (AID 1347059).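 Further: bead proximity luminescence from CD47 binding SIRPalpha after compound preincubation with SIRPalpha.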 Further: potency means the concentration at half of the fitted maximal effect. A digest of the protocol: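 Soluble extracellular domains: Avi-tag biotinylated SIRPalpha (25 nM) preincubated 30 min RT with compound, then 6His-CD47 (12.5 nM) 30 min; Ni-NTA acceptor and streptavidin donor beads (10 ug/mL) 30 min, AlphaScreen read. PBS pH 7.4, 0.05% IGEPAL.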
(In general: Quantitative high-throughput screening tests each substance at several concentrations.)

Assay [2] has as its target Parathyroid hormone/parathyroid hormone-related peptide receptor (Homo sapiens) (UniProt Q03431). Nature of the assay: qHTS for PTHR1 Agonists: Optimization Screen against the NCGC LOPAC library (AID 1347079).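 Further: GloSensor cAMP luminescence in HEK-293 GP2 cells expressing human PTHR1 with IBMX.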 A digest of the protocol: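 Compounds were tested across a qHTS titration. PTHR1-expressing GP2 cells report cAMP rises via GloSensor luminescence after 1 hr compound exposure at 37C with IBMX present.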

A short description of assay [3]: qHTS of pediatric cancer cell lines to identify multiple opportunities for drug repurposing: Primary screen for TC32 cells (AID 1347089). Further: nearly all actives have a fitted effect of over 60% in size. A digest of the protocol: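 In the primary qHTS, MIPE compounds were tested at 11 concentrations (0.78 nM to 46 µM) and NPC compounds at 8 (0.59 nM to 46 µM) on TC32 cells for 48 h. CellTiter-Glo luminescence gave viability.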

A short description of assay [4]: qHTS of pediatric cancer cell lines to identify multiple opportunities for drug repurposing: Primary screen for DAOY cells (AID 1347090). Further: nearly all actives have a fitted effect of over 55% in size. Further: potency means the concentration at half of the fitted maximal effect. A digest of the protocol: (§1)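 Eight- or eleven-point concentration series, 48 h treatment at 37 degrees C in growth media; readout CellTiter-Glo luminescence. Potency and efficacy were taken from the concentration-response curves.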

Assay [5] in a line: qHTS of pediatric cancer cell lines to identify multiple opportunities for drug repurposing: Primary screen for SJ-GBM2 cells (AID 1347091). Further: potency means the concentration at half of the fitted maximal effect. An outline of the steps: as §1
Assay [6] is described as follows: qHTS of pediatric cancer cell lines to identify multiple opportunities for drug repurposing: Primary screen for A673 cells (AID 1347092). Further: nearly all actives have a fitted effect of over 45% in size. Further: potency means the concentration at half of the fitted maximal effect. An outline of the steps: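 48 h compound exposure, A673, 500-1,000 cells/well, 37 degrees C/5% CO2. MIPE: 11-point, 0.78 nM-46 µM; NPC: 8-point, 0.59 nM-46 µM (final). Readout CellTiter-Glo luminescence after 15 min RT.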
Assay [7] in a line: qHTS of pediatric cancer cell lines to identify multiple opportunities for drug repurposing: Primary screen for SK-N-MC cells (AID 1347093). Further: potency means the concentration at half of the fitted maximal effect. A digest of the protocol:
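Metabolically active cells were quantified by ATP-dependent luminescence (CellTiter-Glo, 15 min at room temperature) following 48 h treatment. Cells had been plated at 500-1,000 per well and settled for 5 h beforehand.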

The nature of assay [8]: qHTS of pediatric cancer cell lines to identify multiple opportunities for drug repurposing: Primary screen for BT-37 cells (AID 1347094). Further: potency means the concentration at half of the fitted maximal effect. An outline of the steps:
(§2)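 500-1,000 cells/well; 5 h pre-incubation 37 °C/5% CO2; compound pinned; 48 h; CellTiter-Glo, 15 min RT; luminescence. MIPE 11-pt from 0.78 nM, NPC 8-pt from 0.59 nM final. Bortezomib 2.3 µM final as positive control.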

Assay [9] in a line: qHTS of pediatric cancer cell lines to identify multiple opportunities for drug repurposing: Primary screen for Saos-2 cells (AID 1347097). Further: nearly all actives have a fitted effect of over 40% in size. Further: potency means the concentration at half of the fitted maximal effect. An outline of the steps:
as §2

Assay [10] can be described thus: qHTS of pediatric cancer cell lines to identify multiple opportunities for drug repurposing: Primary screen for SK-N-SH cells (AID 1347098). Further: nearly all actives have a fitted effect of over 65% in size. Further: potency means the concentration at half of the fitted maximal effect. A digest of the protocol: (§3)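 Cells (500-1,000/well) rested 5 h, then received compounds for 48 h; metabolically active cells were measured by CellTiter-Glo luminescence. Final concentrations spanned up to 46 µM (MIPE, 11-point) or 0.59 nM-46 µM (NPC, 8-point) in primary screens, 11-point in follow-ups.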

The nature of assay [11]: qHTS of pediatric cancer cell lines to identify multiple opportunities for drug repurposing: Primary screen for NB1643 cells (AID 1347099). Further: nearly all actives have a fitted effect of over 50% in size. Further: potency means the concentration at half of the fitted maximal effect. An outline of the steps: as §2
Assay [12] is described as follows: qHTS of pediatric cancer cell lines to identify multiple opportunities for drug repurposing: Primary screen for LAN-5 cells (AID 1347100). Further: potency means the concentration at half of the fitted maximal effect. A digest of the protocol: (§4)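 Cells (500-1,000/well) in growth media were settled 5 h at 37 degrees C, then given compounds for 48 h. Viability was read as CellTiter-Glo luminescence. Primary runs used MIPE at 11 points (0.78 nM-46 µM) and NPC at 8 points (0.59 nM-46 µM); follow-ups used 11 points.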

The nature of assay [13]: qHTS of pediatric cancer cell lines to identify multiple opportunities for drug repurposing: Primary screen for BT-12 cells (AID 1347101). Further: nearly all actives have a fitted effect of over 25% in size. Further: potency means the concentration at half of the fitted maximal effect. A digest of the protocol: as §3
Assay [14] is described as follows: qHTS of pediatric cancer cell lines to identify multiple opportunities for drug repurposing: Primary screen for Rh18 cells (AID 1347102). Further: nearly all actives have a fitted effect of over 65% in size. Further: potency means the concentration at half of the fitted maximal effect. A digest of the protocol:
as §4

Assay [15] in a line: qHTS of pediatric cancer cell lines to identify multiple opportunities for drug repurposing: Primary screen for RD cells (AID 1347104). Further: nearly all actives have a fitted effect of over 55% in size. Further: potency means the concentration at half of the fitted maximal effect. An outline of the steps: as §2
The nature of assay [16]: qHTS of pediatric cancer cell lines to identify multiple opportunities for drug repurposing: Primary screen for MG 63 (6-TG R) cells (AID 1347105). Further: nearly all actives have a fitted effect of over 50% in size. Further: potency means the concentration at half of the fitted maximal effect. An outline of the steps: as §2
Assay [17] concerns the target T1, Tyrosine-protein phosphatase non-receptor type substrate 1 (Homo sapiens) + Leukocyte surface antigen CD47 (Homo sapiens). Nature of the assay: CD47-SIRPalpha protein protein interaction - HTRF assay qHTS validation (AID 1347058; active means well fitted curve in the direction sought with a large enough effect in the signal ratio, not every such curve was filed as active; the % refers to the signal ratio; further: series mostly up to about 38 µM). A digest of the protocol: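 TR-FRET read (Ch1/Ch2 ratio) of soluble extracellular CD47 and Avi-biotinylated SIRPalpha domains in PBS pH 7.4 with 0.05% IGEPAL; 7-point compound titration. Sequential 30 min room-temperature steps; non-biotinylated SIRPalpha as control inhibitor.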

Assay [18] is described as follows: qHTS of pediatric cancer cell lines to identify multiple opportunities for drug repurposing: Primary screen for NB-EBc1 cells (AID 1347095). Further: potency means the concentration at half of the fitted maximal effect. A digest of the protocol:
as §2

Assay [19] is described as follows: qHTS of pediatric cancer cell lines to identify multiple opportunities for drug repurposing: Primary screen for U-2 OS cells (AID 1347096). Further: nearly all actives have a fitted effect of over 50% in size. A digest of the protocol: as §4
The nature of assay [20]: qHTS of pediatric cancer cell lines to identify multiple opportunities for drug repurposing: Primary screen for OHS-50 cells (AID 1347103). Further: nearly all actives have a fitted effect of over 40% in size. A digest of the protocol: as §3

Chain of Parathyroid hormone/parathyroid hormone-related peptide receptor (Homo sapiens) (Q03431 whole entry, looked up): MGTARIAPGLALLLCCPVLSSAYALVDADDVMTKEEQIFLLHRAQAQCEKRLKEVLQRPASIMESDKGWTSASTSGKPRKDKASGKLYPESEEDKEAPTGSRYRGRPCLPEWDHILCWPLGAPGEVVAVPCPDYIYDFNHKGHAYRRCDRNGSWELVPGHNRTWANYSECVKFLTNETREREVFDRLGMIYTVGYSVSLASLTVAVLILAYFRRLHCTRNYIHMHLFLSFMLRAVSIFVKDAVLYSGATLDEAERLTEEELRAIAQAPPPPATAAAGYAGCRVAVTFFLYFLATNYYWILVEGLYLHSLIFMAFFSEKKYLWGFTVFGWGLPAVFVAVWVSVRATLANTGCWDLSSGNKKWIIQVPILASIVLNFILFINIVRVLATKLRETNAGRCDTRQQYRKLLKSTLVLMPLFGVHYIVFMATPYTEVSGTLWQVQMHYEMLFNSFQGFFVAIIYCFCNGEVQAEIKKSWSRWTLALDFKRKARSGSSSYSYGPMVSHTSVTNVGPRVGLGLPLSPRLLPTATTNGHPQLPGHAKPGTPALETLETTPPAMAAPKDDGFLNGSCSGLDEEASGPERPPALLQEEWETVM
T1 sequence (P78324 whole entry, looked up, the tested form may be a part): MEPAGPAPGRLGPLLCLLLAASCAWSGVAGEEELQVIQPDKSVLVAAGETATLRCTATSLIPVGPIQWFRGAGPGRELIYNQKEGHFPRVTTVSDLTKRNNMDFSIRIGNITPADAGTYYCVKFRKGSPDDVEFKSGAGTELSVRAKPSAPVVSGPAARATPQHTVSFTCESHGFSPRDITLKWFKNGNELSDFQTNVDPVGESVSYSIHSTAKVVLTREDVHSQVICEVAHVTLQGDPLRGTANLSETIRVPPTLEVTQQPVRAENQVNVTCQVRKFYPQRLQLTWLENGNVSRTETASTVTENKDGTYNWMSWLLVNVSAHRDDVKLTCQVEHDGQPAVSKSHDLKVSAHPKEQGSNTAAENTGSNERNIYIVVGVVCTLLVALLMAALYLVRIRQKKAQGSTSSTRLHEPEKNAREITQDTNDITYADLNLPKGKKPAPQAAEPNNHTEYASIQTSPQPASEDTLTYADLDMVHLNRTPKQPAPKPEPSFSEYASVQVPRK
T1 sequence (Q08722 whole entry, looked up, the tested form may be a part): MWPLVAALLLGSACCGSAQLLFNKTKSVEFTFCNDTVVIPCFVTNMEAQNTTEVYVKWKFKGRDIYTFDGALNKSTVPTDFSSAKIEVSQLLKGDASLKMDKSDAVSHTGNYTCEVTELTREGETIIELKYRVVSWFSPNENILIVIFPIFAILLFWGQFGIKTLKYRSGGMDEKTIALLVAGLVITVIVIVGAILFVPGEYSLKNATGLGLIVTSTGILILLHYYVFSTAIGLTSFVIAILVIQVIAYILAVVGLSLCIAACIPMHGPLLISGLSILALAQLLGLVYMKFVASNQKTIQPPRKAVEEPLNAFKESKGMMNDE

For `O=Nc1c(-c2c(O)[nH]c3cc(Br)ccc23)[nH]c2ccccc12`, the Potency in assay [1] is 1.31 µM (active); in [4], 11.8 µM (active); in assay [5] it was 5.9 µM (active); in assay [6], 2.35 µM (active); in [7] it was 2.09 µM (active); in [8], 19.3 µM (active). For the same compound, the Potency in assay [9] is 14.8 µM (active); in [10] it was 17.1 µM (active); in [11], 9.35 µM (active); in assay [12], 18.7 µM (active); in [13], 24.3 µM (active); in assay [14], 18.7 µM (active). The Potency in assay [15] is 16.6 µM (active); in assay [16] it was 18.7 µM (active). In addition, in assay [2], the compound was called inactive. Moreover, the Potency entry in assay [3] is “inactive”.

Consider `NCCCCNCCCN`, for which the result in [17] and in [2] was inactive. The Potency result in assay [1], in assay [3], in assay [4], in assay [5], in assay [8] and in [18] was “inactive” each time. The Potency entry in assay [13], in assay [14], in [15] and in assay [16] was “inactive” each time. Also, the Potency in [7] is 3.32 µM (active); in assay [11], 4.18 µM (active).

Consider `Nc1nc(OCc2ccccc2)c2[nH]cnc2n1`, for which the outcome in [17] and in [2] was inactive. The Potency entry in assay [1], in assay [3], in [4], in assay [12], in [13] and in [14] was “inactive” each time. The Potency entry in assay [15] and in [16] was “inactive” each time. For the same compound, the Potency in [6] and in assay [18] was 18.7 µM (active) throughout.

As for `Oc1ccc2ccccc2c1SSc1c(O)ccc2ccccc12`, the outcome in assay [17] and in assay [2] was inactive. For the same compound, the Potency result in [1], in [3] and in assay [19] was “inactive” throughout. The Potency in [10] is 19.2 µM (active); in assay [11], 26.4 µM (active).

Regarding `Cc1cccc(C#Cc2ccccc2)n1`, the Potency entry in assay [1], in assay [3], in [4], in assay [6], in [8] and in [18] was “inactive” in each case. For the same compound, the Potency result in assay [19], in assay [12], in assay [13] and in assay [14] was “inactive” throughout. Also, the result in [2] was inactive.

With `C[C@@H](c1ncncc1F)[C@](O)(Cn1cncn1)c1ccc(F)cc1F`, the outcome in assay [17] was inactive. Moreover, the Potency entry in [1], in assay [3], in assay [5], in assay [8], in assay [19] and in [11] was “inactive” each time. For the same compound, the Potency result in [12], in assay [13], in assay [14] and in [15] was “inactive” in each case.

With `O=C(c1ccccc1)c1ccc2n1CCC2C(=O)O` (centres undefined), the outcome in assay [17] and in [2] was inactive. For the same compound, the Potency entry in assay [1], in assay [3], in [5], in assay [8], in assay [18] and in assay [19] was “inactive” throughout. Besides, the Potency entry in assay [9], in assay [11], in assay [12], in [13], in [14] and in assay [20] was “inactive” throughout. Besides, the Potency entry in assay [15] and in assay [16] was “inactive” in each case.

As to `NNc1nncc2ccccc12`, the outcome in assay [17] and in assay [2] was inactive. The Potency entry in assay [3], in assay [4], in [5], in assay [7], in assay [8] and in assay [19] was “inactive” each time. For the same compound, the Potency result in assay [9], in assay [10], in assay [11], in [12], in [13] and in assay [14] was “inactive” in each case. Also, the Potency result in [20], in [15] and in assay [16] was “inactive” throughout.
